Assay results taken from PubChem BioAssay (NCATS).
Several values for one entry are separate records, joined by “and”; a condition that tells them apart may be missing. Identical values can stand only once. Records with an inconclusive call do not appear. Activity calls are given as the source filed them. Unless noted, calls come from the whole dose curve; as a rule, active = well fitted curve in the direction sought with a large enough effect; inconclusive = small, poorly fitted or top-dose-only effect, or another doubt; inactive = no such curve, though single readings can be large; an effect the other way counts as inactive or inconclusive.

Columns and labels:
[1] = Cell Viability - LYMP2-015 (AID 971);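 note: 0% = DMSO only and full effect = 92 µM tetraoctylammonium bromide; nearly all actives have a fitted effect of over 55% in size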
Method in brief: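 Cells are seeded at 2500 per well and incubated 5 hr at 37 C. Compounds are added across a concentration series for 24 hr at 37 C. CellTiter-Glo is added, and luminescence is read after 30 min at room temperature.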

[2] = Cell Viability - LYMP2-017 (AID 972); note: series mostly up to about 92 µM; % is set by controls: 0 for no effect and ±100 for the full control effect; nearly all actives have a fitted effect of over 55% in size
Method in brief: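 Cytotoxicity is scored as a concentration-dependent drop in cellular ATP in a human lymphoblastoid line after 24 hr treatment at 37 C. Values are AC50s from Hill-equation modelling.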

[3] = Cell Viability - LYMP2-019 (AID 973);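 note: 0% = DMSO alone and full effect = 92 µM tetraoctylammonium bromide; nearly all actives have a fitted effect of over 55% in size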
Method in brief: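 Cytotoxicity is scored as a concentration-dependent drop in cellular ATP after cells (2500/well) receive compound for 24 hr at 37 C. Tetraoctylammonium bromide serves as positive control.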

[4] = Cell Viability - LYMP2-021 (AID 974);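 note: compound exposure lasts 24 hours at 37 °C; % is set by controls: 0 for no effect and ±100 for the full control effect; nearly all actives have a fitted effect of over 55% in size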
Method in brief: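 Loss of cellular ATP, measured with a luciferase-based CellTiter-Glo readout, serves as the toxicity signal in human lymphoblastoid cells treated for 24 hours at 37 C. Potency is reported as AC50 from a standard Hill model.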

[5] = Cell Viability - LYMP2-023 (AID 975)
Method in brief: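 Steps: seed 2500 human lymphoblastoid cells per well, incubate 5 hr at 37 C, add compound for 24 hr at 37 C, add CellTiter-Glo, hold 30 min at room temperature, read luminescence. AC50 derived by Hill modelling.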

[6] = Cell Viability - LYMP2-025 (AID 976);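 note: series mostly up to about 92 µM; plate controls were DMSO only for no effect and tetraoctylammonium bromide control for full effect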
Method in brief: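 Acute cytotoxicity is scored as a concentration-dependent fall in intracellular ATP, measured by luciferase luminescence, in human lymphoblastoid LYMP2-025 cells exposed to compound for 24 hours at 37 C. AC50 values come from standard Hill fits.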

[7] = Cell Viability - LYMP2-002 (AID 977);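 note: series mostly up to about 92 µM; compound exposure lasted 24 h at 37 °C; plate controls were DMSO only for no effect and 92 µM tetraoctylammonium bromide for full effect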
Method in brief: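 Human lymphoblastoid cells, 2500/well, complete medium; 5 h 37 C settle; compound 24 h 37 C; CellTiter-Glo, 30 min RT; luminescence. Decrease in ATP = cytotoxicity; AC50 via Hill equation.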

[8] = Cell Viability - LYMP2-007 (AID 979);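 note: cells exposed to compound for 24 h before reading; 0% = DMSO only and the negative end = 92 µM tetraoctylammonium bromide; nearly all actives have a fitted effect of over 60% in size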
Method in brief: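 Cells are seeded at 2500 per well and rested 5 hr. Compounds are then added over a concentration series for 24 hr at 37 C. CellTiter-Glo is added for 30 min at room temperature before luminescence reading.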

[9] = Cell Viability - LYMP2-008 (AID 980); note: % is set by controls: 0 for no effect and ±100 for the full control effect; nearly all actives have a fitted effect of over 60% in size
Method in brief: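 Cells seeded at 2500/well and rested 5 hr at 37 C; compounds added over a concentration range and incubated 24 hr at 37 C; CellTiter-Glo added, 30 min at room temperature; luminescence read and AC50 fitted with Hill model.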

[10] = Cell Viability - LYMP2-010 (AID 981)
Method in brief: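 Steps: seed 2500 LYMP2-010 cells per well; incubate 5 hr at 37 C; add compound; incubate 24 hr at 37 C; add CellTiter-Glo, wait 30 min at room temperature; read luminescence. Concentration-response fitted to Hill equation for AC50.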

[11] = Cell Viability - LYMP2-012 (AID 982)
[12] = Cell Viability - LYMP2-014 (AID 983);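 note: series mostly up to about 92 µM; plate controls were DMSO only for no effect and 92 µM tetraoctylammonium bromide for full effect; nearly all actives have a fitted effect of over 50% in size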
Method in brief: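 Cells are plated at 2500/well and left 5 hr at 37 C. Compounds are added across a concentration range and incubated 24 hr at 37 C in complete medium. CellTiter-Glo is added, and luminescence is read after 30 min at room temperature.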

[13] = Cell Viability - LYMP2-016 (AID 984)
Method in brief: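 Cells were seeded at 2500 per well and rested 5 hr before a 24 hr compound exposure at 37 C. Viability was then gauged as cellular ATP by luciferase luminescence, with AC50 values fitted to the Hill equation.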

[14] = Cell Viability - LYMP2-018 (AID 985);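 note: plate controls were DMSO only for no effect and tetraoctylammonium bromide at 92 µM for full effect; nearly all actives have a fitted effect of over 50% in size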
Method in brief: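 Seed 2500 lymphoblastoid cells per well, incubate 5 hr at 37 C, add compound and incubate 24 hr at 37 C, add CellTiter-Glo, wait 30 min at room temperature, then read luminescence.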

[15] = Cell Viability - LYMP2-020 (AID 986)
Method in brief: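 Seed 2500 cells per well and incubate 5 hr at 37 C. Add compounds at a concentration series and incubate 24 hr at 37 C. Add CellTiter-Glo, wait 30 min at RT, read luminescence, and fit a Hill curve for AC50.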

[16] = Cell Viability - LYMP2-022 (AID 987)
Method in brief: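 Cells were seeded at 2500 per well, rested 5 hr at 37 C, and treated with titrated compounds for 24 hr at 37 C. Cellular ATP was then quantified by luciferase luminescence, and AC50 values were derived from Hill-modelled concentration-response curves.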

[17] = Cell Viability - LYMP2-024 (AID 988);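 note: plate controls were DMSO only for no effect and 92 µM tetraoctylammonium bromide for full effect; nearly all actives have a fitted effect of over 60% in size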
Method in brief: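 qHTS cytotoxicity, human lymphoblastoid line, complete medium; 24 h cpd treatment, 37 C; CellTiter-Glo ATP luminescence readout; tetraoctylammonium bromide positive control; AC50 via Hill fit.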

[18] = Cell Viability - LYMP2-026 (AID 989); note: % is set by controls: 0 for no effect and ±100 for the full control effect; nearly all actives have a fitted effect of over 50% in size
Method in brief: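 Cells are seeded at 2500 per well and held 5 hr at 37 C. Compounds are added in concentration series for 24 hr, then CellTiter-Glo reagent is applied and luminescence read.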

[19] = Cell Viability - LYMP1-002 - Assay at 24 hr (AID 993); note: % is set by controls: 0 for no effect and ±100 for the full control effect
Method in brief: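 Acute toxicity is measured as concentration-dependent loss of cellular ATP in a human lymphoblastoid line (Coriell LYMP1-002) after 24 h treatment in complete medium. ATP is quantified by luciferase luminescence and AC50 derived by Hill modelling.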

[20] = Cell Viability - LYMP1-002 - Assay at 40 hr (AID 994);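 note: 0% = DMSO only and full inhibition = 92 µM tetraoctylammonium bromide; nearly all actives have a fitted effect of over 60% in size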
Method in brief: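 Cells are plated at 2500 per well and rested 5 hr at 37 C. Compounds are added and incubated 40 hr at 37 C. CellTiter-Glo reagent is added for 30 min at room temperature before luminescence is read.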

[21] = target: Glucocorticoid receptor (Homo sapiens) (UniProt P04150); assay: qHTS assay for small molecule agonists of glucocorticoid receptor signaling (AID 588532; active = well fitted curve in the direction sought with a large enough effect in the signal ratio, with a control signal flat; the % refers to the signal ratio;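 note: 100% = dexamethasone at 0.1 µM and 0% = DMSO only wells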); conditions: HeLa MMTV-bla, beta-lactamase ratio, agonist, 18 h; stronger effect = higher value; percent of dexamethasone control, DMSO zero
Method in brief: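 MMTV-bla HeLa beta-lactamase reporter cells in 1% charcoal/dextran FBS medium, compounds up to 92 uM for 18 h at 37 C, CCF4 readout; normalized to 0.1 uM dexamethasone (100%), EC50 and efficacy from Hill fits.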

[22] = qHTS assay for small molecule antagonists of peroxisome proliferator-activated receptor delta signaling (AID 588535; active = well fitted inhibition curve with a large enough effect in the signal ratio, with a control signal flat, not every such curve was filed as active; the % refers to the signal ratio;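 for max response: cells co-treated with a PPAR-delta agonist as stimulator during compound exposure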); conditions: HEK293T PPARd-UAS-bla, beta-lactamase FRET ratio, 18 h; 460 nm channel
Method in brief: (§1)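 Fluorescence from CCF4-loaded GeneBLAzer PPAR-delta-UAS-bla HEK293T cells (2 hrs RT loading) quantified reporter inhibition after an 18 hr, 37 C compound exposure across a titration.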

[23] = target: Peroxisome proliferator-activated receptor delta (Homo sapiens) (UniProt Q03181); assay: as above
Method in brief: as §1

[24] = qHTS assay for small molecule agonists of retinoid X receptor alpha signaling (AID 588544; calls by dose curve;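 for activation: 0% = DMSO basal wells and 100% = reference agonist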); conditions: HEK293T RXRa-UAS-bla, beta-lactamase reporter, 18 h; 530 nm emission
[25] = target: Retinoic acid receptor RXR-alpha (Homo sapiens) (UniProt P19793); assay: as above
[26] = target: Thyroid hormone receptor beta (Homo sapiens) (UniProt P10828); assay: qHTS assay for small molecule agonists of thyroid hormone receptor beta signaling (AID 588545; calls by dose curve;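 note: 0% = DMSO only and 100% = 10 nM T3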)
Method in brief: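 Compounds were tested as agonists in TR-UAS-bla-GripTite HEK 293 cells. After 18 hrs at 37 C, CCF4 substrate was added and fluorescence read after 2 hrs at room temperature.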

[27] = qHTS assay for small molecule antagonists of retinoid X receptor alpha signaling (AID 588546; active = well fitted inhibition curve with a large enough effect in the signal ratio, with a control signal flat, not every such curve was filed as active; the % refers to the signal ratio;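 note: cells stimulated with 9-cis-retinoic acid as agonist; % is set by controls: 0 for no effect and ±100 for the full control effect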); conditions: HEK293T RXRa-UAS-bla, beta-lactamase ratio, antagonist mode; measured here: W530 green channel, cytotoxicity proxy
Method in brief: (§2)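 Beta-lactamase reporter inhibition, read as CCF4 fluorescence ratio (ex 405, em 460/530 nm) after 2 h at RT. HEK293T UAS-bla cells, 2500/well, were stimulated with 9-cis-RA at 500 or 100 nM final alongside test compound for 18 h at 37 C.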

[28] = target: Retinoic acid receptor RXR-alpha (Homo sapiens) (UniProt P19793); assay: as above; conditions: HEK293T RXRa-UAS-bla, beta-lactamase ratio, antagonist mode
Method in brief: as §2

[29] = target: Thyroid hormone receptor beta (Homo sapiens) (UniProt P10828); assay: qHTS assay for small molecule antagonists of thyroid hormone receptor beta signaling (AID 588547; active = well fitted inhibition curve with a large enough effect in the signal ratio, with a control signal flat, not every such curve was filed as active; the % refers to the signal ratio;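 note: cells stimulated with 0.4 nM T3 agonist during compound exposure; series mostly up to about 77 µM; % is set by controls: 0 for no effect and ±100 for the full control effect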); conditions: TR-UAS-bla HEK293, beta-lactamase ratio, antagonist mode, 18 h
Method in brief: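 TR-UAS-bla GripTite HEK293 cells in 2% charcoal/dextran FBS medium; compounds 0.59 nM to 92 uM with T3 at 0.4nM final, 18 h at 37 C. Beta-lactamase read by CCF4 fluorescence (460/530 nm); Hill fits gave IC50 and efficacy.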

[30] = target: Voltage-gated inwardly rectifying potassium channel KCNH2 (Homo sapiens) (UniProt Q12809); assay: qHTS Assay for Small Molecule Inhibitors of the Human hERG Channel Activity (AID 588834);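 note: top concentration of the series differs between compounds; % is set by controls: 0 for no effect and ±100 for the full control effect; lower thallium flux fluorescence means stronger hERG block; nearly all actives have a fitted effect of over 50% in size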
Method in brief: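 Step 1: BacMam hERG transduction of U2OS, 4 hrs RT. Step 2: overnight 37 °C, plate 2000 cells/well, 4 hr. Step 3: FluxOR load, compound 10 min, stimulate, read fluorescence.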

[31] = qHTS assay for small molecule activators of the p53 signaling pathway (AID 651743; active = well fitted activation curve with a large enough effect in the signal ratio, not every such curve was filed as active; the % refers to the signal ratio; note: series mostly up to about 92 µM; % of control where 0% means no effect); conditions: HCT-116 p53RE-bla, beta-lactamase FRET ratio, 16 h; activation: stronger effect = higher value
Method in brief: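 Following 16 hours of compound exposure at 37 C, HCT-116 cells bearing the p53RE-bla reporter were loaded with LiveBLAzer B/G FRET substrate for 2 hours at room temperature and fluorescence intensity was recorded.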

[32] = qHTS assay for small molecule disruptors of the mitochondrial membrane potential - 1 hr assay (AID 651754; calls by dose curve; note: % is set by controls: 0 for no effect and ±100 for the full control effect; nearly all actives have a fitted effect of over 35% in size)
Method in brief: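 Loss of mitochondrial potential shifts the cationic dye from red mitochondrial aggregates to green cytoplasmic monomers. Cells (HepG2) are treated with compound for 1 hr before a 30 min dye incubation at 37C.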

[33] = qHTS assay for small molecule disruptors of the mitochondrial membrane potential - 5 hr assay (AID 651755; calls by dose curve; note: % is set by controls: 0 for no effect and ±100 for the full control effect; nearly all actives have a fitted effect of over 40% in size)
Method in brief: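 Read-out: ratiometric Mito-MPS fluorescence, green monomer (ex 490/em 535) vs red mitochondrial aggregate (ex 540/em 590). HepG2 cells treated 5 hr at 37C before 30 min dye loading.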

[34] = target: Peroxisome proliferator-activated receptor alpha (Homo sapiens) (UniProt Q07869); assay: qHTS assay for small molecule agonists of the peroxisome proliferator-activated receptor alpha (PPARalpha) signaling pathway (AID 651778); conditions: PathHunter PPARalpha complementation, chemiluminescence, 6 h; max response: stronger effect = higher value; note: % of control where 0% means no effect
Method in brief: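 Enzyme-fragment complementation assay in which ligand-bound PPARalpha translocates and forms an active enzyme that generates chemiluminescence. Cells were plated overnight, exposed to compound for 6 hr at 37 C, and then given detection reagent for 60 min at room temperature.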

[35] = target: Nuclear receptor ROR-gamma (Homo sapiens) (UniProt P51449); assay: qHTS assay for small molecule antagonists of the retinoid-related orphan receptor gamma (ROR-gamma) signaling pathway (AID 651802)
Method in brief: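 Steps: cells dispensed; compound or DMSO transferred by pin tool; doxycycline added to induce the ROR response element-driven luciferase; plates held 16hr at 37C; ONE-Glo added and luminescence measured.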

[36] = qHTS assay for small molecule agonists of the antioxidant response element (ARE) signaling pathway measured by Nrf2-dependant transcriptional activity (AID 720636; active = well fitted curve in the direction sought with a large enough effect in the repeat runs; an effect the other way counts as inactive or inconclusive;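 note: HepG2 cells with an ARE-driven luciferase reporter; % of control where 0% means no effect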)
Method in brief: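 Cells: ARE-luc HepG2 with Nrf2-responsive luciferase. Medium contained 1% dialyzed FBS. Compound exposure lasted 16 hr at 37 C and 5% CO2, followed by ONE-Glo luciferase detection.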

[37] = qHTS assay for small molecule antagonists of the retinoid-related orphan receptor gamma (ROR-gamma) signaling pathway - cell viability counter screen (AID 720652; active = well fitted curve in the direction sought with a large enough effect in the repeat runs; an effect the other way counts as inactive or inconclusive;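 note: CHO reporter cells with doxycycline-induced ROR-gamma expression; series mostly up to about 92 µM; compound exposure lasted 16 hr before ATP read; % is set by controls: 0 for no effect and ±100 for the full control effect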)
Method in brief: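 Steps: seed CHO cells bearing TET-inducible ROR and ROR response element-luciferase; rest 5 hr at 37 C; add compound, then doxycycline; incubate 16 hr; add CellTiter-Glo and read luminescence as ATP-based viability.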

[38] = qHTS assay for small molecule agonists of the antioxidant response element (ARE) signaling pathway measured by Nrf2-dependant transcriptional activity - cell viability counter screen (AID 720653; active = well fitted curve in the direction sought with a large enough effect in the repeat runs; an effect the other way counts as inactive or inconclusive; note: % is set by controls: 0 for no effect and ±100 for the full control effect); conditions: ARE-bla HepG2 viability, CellTiter-Glo ATP luminescence, 16 h; max response: stronger effect = lower value
Method in brief: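 ARE-bla HepG2 cells treated with compounds for 16 h at 37C; this counter screen measures viability as intracellular ATP by CellTiter-Glo luminescence after 30 min at room temperature.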

[39] = qHTS assay for cell viability of HEK293 cells (AID 743288); conditions: ATP luminescence (CellTiter-Glo), 18 h; max response: stronger effect = lower value
Method in brief: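 Viable-cell counts were inferred from luciferase-based ATP content in HEK293 cells seeded at 2,000/well, pre-incubated ≥5 h, then dosed with DMSO-solubilised compounds for 18 h at 37 C.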

[40] = qHTS assay for cell viability of the p53RE-bla HCT-116 cell line (AID 743292)
Method in brief: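 HCT-116 p53RE-bla cells seeded 4,000/well; 5 h at 37 C; compound (DMSO) added; 16 h at 37 C; CellTiter-Glo added, 30 min RT; luminescence read.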

[41] = target: Nuclear receptor subfamily 1 group I member 2 (Rattus norvegicus) (UniProt Q9R1A7); assay: qHTS assay for small molecule activators of the rat pregnane X receptor (rPXR) signaling pathway (AID 651751; call rule not given here; note: 0% is about no effect); conditions: rPXR reporter cells, luciferase (One-Glo), 24 h
[42] = qHTS assay for small molecule activators of the human pregnane X receptor (PXR) signaling pathway (AID 720659; call rule not given here; note: 0% is about no effect)

Retinoic acid receptor RXR-alpha (Homo sapiens), sequence (P19793 whole entry, looked up): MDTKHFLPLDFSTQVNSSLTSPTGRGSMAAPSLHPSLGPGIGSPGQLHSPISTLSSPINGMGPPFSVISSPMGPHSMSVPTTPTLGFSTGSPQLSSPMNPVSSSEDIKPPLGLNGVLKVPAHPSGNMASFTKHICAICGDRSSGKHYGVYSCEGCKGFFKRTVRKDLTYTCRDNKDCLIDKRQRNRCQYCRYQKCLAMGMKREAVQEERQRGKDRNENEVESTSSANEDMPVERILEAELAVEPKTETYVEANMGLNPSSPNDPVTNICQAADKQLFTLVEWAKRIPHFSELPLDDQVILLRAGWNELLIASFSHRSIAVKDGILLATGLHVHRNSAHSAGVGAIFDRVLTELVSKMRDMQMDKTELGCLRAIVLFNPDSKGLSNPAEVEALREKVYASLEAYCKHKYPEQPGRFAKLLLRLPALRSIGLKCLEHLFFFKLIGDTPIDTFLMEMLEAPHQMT
Thyroid hormone receptor beta (Homo sapiens), sequence (P10828 whole entry, looked up): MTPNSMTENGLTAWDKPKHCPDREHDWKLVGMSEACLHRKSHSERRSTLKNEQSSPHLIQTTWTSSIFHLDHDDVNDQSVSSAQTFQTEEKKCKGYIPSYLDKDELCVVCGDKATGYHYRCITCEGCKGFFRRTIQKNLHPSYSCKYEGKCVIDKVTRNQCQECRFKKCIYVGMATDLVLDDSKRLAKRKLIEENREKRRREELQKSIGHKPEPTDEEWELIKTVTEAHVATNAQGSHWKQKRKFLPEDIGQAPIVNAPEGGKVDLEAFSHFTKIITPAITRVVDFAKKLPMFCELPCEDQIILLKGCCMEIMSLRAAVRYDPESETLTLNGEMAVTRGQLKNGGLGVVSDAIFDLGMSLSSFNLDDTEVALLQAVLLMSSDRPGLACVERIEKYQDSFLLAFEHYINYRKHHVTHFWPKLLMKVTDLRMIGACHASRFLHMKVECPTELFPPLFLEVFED
Glucocorticoid receptor (Homo sapiens), sequence (P04150 whole entry, looked up): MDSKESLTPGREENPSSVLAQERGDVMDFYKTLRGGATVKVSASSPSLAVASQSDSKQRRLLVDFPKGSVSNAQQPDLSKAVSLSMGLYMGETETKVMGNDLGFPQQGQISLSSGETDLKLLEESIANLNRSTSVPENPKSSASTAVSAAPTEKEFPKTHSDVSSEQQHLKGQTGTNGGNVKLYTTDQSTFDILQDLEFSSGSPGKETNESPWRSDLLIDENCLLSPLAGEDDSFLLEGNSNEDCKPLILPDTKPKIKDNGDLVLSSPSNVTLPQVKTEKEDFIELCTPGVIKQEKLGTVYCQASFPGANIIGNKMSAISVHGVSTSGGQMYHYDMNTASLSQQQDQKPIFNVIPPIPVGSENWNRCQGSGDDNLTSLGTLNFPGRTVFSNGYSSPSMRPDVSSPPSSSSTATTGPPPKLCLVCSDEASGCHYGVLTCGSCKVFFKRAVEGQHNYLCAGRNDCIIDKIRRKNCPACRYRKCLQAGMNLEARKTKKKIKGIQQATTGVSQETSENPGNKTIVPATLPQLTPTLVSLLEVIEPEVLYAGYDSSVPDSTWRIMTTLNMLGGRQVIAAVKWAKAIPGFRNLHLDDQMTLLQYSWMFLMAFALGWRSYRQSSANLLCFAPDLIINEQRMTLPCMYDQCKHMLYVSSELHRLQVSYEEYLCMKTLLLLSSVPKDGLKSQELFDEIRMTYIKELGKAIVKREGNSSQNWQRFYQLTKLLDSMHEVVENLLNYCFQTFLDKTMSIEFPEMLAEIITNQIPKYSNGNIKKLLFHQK
Peroxisome proliferator-activated receptor alpha (Homo sapiens), sequence (Q07869 whole entry, looked up, the tested form may be a part): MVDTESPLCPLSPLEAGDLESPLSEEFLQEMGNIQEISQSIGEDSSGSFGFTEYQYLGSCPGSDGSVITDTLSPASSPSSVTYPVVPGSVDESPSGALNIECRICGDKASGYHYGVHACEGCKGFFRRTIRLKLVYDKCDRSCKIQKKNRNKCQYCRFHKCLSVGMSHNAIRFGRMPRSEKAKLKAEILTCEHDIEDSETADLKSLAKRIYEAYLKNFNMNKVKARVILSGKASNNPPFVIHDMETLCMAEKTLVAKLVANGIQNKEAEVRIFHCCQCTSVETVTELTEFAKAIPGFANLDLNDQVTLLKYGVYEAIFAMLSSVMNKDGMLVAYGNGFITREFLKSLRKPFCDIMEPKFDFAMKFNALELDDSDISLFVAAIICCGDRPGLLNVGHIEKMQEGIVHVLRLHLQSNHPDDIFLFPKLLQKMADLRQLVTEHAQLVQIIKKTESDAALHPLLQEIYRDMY
Nuclear receptor subfamily 1 group I member 2 (Rattus norvegicus), sequence (Q9R1A7 whole entry, looked up): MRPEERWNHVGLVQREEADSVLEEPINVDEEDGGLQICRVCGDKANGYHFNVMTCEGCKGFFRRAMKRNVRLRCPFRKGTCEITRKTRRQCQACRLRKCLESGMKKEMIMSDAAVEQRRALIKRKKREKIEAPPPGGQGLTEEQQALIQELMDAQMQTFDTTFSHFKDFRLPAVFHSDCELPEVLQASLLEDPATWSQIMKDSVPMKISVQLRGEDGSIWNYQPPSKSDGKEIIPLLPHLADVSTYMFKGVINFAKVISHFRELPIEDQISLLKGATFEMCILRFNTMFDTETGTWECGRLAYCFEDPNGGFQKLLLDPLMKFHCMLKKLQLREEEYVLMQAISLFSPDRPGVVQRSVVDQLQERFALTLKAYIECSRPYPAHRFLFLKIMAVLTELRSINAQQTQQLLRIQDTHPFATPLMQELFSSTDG
Peroxisome proliferator-activated receptor delta (Homo sapiens), sequence (Q03181 whole entry, looked up): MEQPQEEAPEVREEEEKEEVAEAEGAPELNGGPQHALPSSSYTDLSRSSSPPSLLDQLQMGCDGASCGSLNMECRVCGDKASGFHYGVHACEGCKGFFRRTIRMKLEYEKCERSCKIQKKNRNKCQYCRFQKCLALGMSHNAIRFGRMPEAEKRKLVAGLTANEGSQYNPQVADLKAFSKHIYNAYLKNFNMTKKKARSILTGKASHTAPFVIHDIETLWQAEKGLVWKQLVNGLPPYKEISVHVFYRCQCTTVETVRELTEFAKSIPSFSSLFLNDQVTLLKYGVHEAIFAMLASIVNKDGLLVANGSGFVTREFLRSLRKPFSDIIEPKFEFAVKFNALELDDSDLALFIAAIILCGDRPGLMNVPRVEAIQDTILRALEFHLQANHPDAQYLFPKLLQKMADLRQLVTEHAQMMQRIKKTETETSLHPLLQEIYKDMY
Nuclear receptor ROR-gamma (Homo sapiens), sequence (P51449 whole entry, looked up): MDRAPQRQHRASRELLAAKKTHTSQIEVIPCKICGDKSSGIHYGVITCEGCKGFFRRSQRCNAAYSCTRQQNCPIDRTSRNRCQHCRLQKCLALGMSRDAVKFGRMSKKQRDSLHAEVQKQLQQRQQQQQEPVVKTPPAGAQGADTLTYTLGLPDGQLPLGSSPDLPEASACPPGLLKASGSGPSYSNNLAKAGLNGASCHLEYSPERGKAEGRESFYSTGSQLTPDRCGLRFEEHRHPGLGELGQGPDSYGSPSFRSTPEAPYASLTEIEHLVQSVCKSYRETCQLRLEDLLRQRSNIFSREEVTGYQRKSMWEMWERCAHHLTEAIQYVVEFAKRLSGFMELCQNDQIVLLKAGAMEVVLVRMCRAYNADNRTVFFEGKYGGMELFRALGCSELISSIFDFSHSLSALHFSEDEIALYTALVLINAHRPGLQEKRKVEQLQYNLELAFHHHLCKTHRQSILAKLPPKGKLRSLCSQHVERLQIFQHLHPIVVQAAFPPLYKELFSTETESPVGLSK
Voltage-gated inwardly rectifying potassium channel KCNH2 (Homo sapiens), sequence (Q12809 whole entry, looked up): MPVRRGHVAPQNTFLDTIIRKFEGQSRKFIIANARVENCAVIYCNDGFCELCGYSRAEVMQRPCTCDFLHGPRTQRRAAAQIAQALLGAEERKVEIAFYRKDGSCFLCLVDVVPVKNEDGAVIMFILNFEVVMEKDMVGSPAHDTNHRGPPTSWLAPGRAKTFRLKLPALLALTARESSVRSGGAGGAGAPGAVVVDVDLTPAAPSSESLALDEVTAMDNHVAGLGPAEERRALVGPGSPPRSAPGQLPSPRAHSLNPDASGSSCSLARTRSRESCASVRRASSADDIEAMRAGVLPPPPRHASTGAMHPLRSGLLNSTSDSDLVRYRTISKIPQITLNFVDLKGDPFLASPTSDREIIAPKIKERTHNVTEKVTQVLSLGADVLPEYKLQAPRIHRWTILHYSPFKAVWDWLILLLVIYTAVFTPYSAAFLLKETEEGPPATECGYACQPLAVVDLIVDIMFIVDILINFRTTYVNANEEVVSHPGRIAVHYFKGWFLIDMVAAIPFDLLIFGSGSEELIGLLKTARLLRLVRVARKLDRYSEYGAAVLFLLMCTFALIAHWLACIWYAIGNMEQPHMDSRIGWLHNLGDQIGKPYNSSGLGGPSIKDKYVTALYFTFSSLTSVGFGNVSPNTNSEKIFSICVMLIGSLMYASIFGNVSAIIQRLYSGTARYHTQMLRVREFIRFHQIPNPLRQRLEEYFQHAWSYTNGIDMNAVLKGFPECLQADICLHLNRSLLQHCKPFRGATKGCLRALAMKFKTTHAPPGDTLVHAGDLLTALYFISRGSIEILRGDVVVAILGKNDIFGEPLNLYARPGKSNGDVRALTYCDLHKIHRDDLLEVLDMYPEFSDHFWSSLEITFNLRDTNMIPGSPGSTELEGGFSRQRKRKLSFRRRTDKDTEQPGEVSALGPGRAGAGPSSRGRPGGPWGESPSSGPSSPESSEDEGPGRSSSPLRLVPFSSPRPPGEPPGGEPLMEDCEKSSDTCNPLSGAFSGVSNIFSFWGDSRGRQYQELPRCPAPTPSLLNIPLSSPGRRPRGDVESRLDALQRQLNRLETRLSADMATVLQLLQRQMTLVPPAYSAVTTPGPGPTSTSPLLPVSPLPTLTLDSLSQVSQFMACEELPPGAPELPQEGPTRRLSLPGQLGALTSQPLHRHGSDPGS

O=C(/C=C/c1ccc(O)c(O)c1)OC1C[C@](O)(C(=O)O)C[C@@H](O)[C@H]1O (some centres not stated)
-7.31% and 4.34%: max response [27]
3.46% and 31.4%: max response [22]
inactive: Potency [1] | Potency [2] | Potency [3] | Potency [4] | Potency [5] | Potency [6] | Potency [7] | Potency [8] | Potency [9] | Potency [10] | Potency [11] | Potency [12] | Potency [13] | Potency [14] | Potency [15] | Potency [16] | Potency [17] | Potency [18] | Potency [19] | Potency [20] | activation [21] 6.81% and -6.91% | outcome [23] | outcome [25] | outcome [26] | max response [28] -11.4% and -2.14% | activity change % (negative = inhibition) [29] -9.6% and 0.221% | Potency [30] | activation [31] -1.07% and -1.86% | Potency [32] | Potency [33] | max response [34] -2.67% and 0.743% | Potency [35] | Potency [36] | Potency [37] | max response [38] -1.61% and -3.17% | max response [39] 5.94% and -3.39% | Potency [40] | max response [41] -2.65% and 8.84% | outcome [42]
6.31% and 0.0385%: max response [24]
